Measured values: paper PMC5540273 (PLoS ONE, 2017)

test system: MAP3K1; settings: concentration: 1 μM, replicates: in singlicate; n = 1
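Note: KINOMEscan kinase panel screen.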

Row | Compound | %Inh
1 | Cc1cc(N2CCC(NS(=O)(=O)c3ccc(F)cc3)CC2)nc(Nc2cccc(C#N)c2)n1.O=C(O)C(F)(F)F [GSK1653537] | 7%
2 | N#Cc1ccc(Oc2ccc(Nc3ncnc4cc[nH]c34)cc2Cl)cc1 | 0%
3 | CCc1nc(-c2cccc(N(C)S(=O)(=O)c3ccccc3)c2)c(-c2ccnc(Nc3ccc(N4CCN(C(C)=O)CC4)nc3)n2)s1 [GSK1645895] | 22%
4 | CNc1nccc(-c2c(-c3ccc(F)cc3)ncn2CCCN2CCOCC2)n1 [SB-222516] | 21%
5 | Cc1ccc(C)c(NC(=O)NCCNc2ccnc(Nc3ccc(F)cc3)n2)c1 [GSK1379878] | 0%
6 | Cc1cccc(-c2nc(Nc3ccc4[nH]nnc4c3)c3ccccc3n2)n1 [GW867587] | 0%
7 | COc1ccc(Nc2nccc(N3CCC(NC(=O)c4cccc(NC(C)=O)c4)C3)n2)cc1 (stereo not shown) [GSK1379732] | 0%
8 | CSc1ccc(NC2=C(c3ccccc3Cl)C(=O)NC2=O)cc1 [SB-342411] | 14%
9 | C[C@@H]1CCN(C(=O)CO)C[C@@H]1N(C)c1ncnc2[nH]ccc12 | 0%
10 | CSc1nn2c(=O)cc(N3CCOCC3)nc2n1Cc1cccc(Cl)c1Cl [GSK2347225] | 6%
11 | COc1ccc(-c2oc3ncnc(N)c3c2-c2ccc(OC)cc2)cc1 [SB-589132] | 10%
12 | COc1ccc(NC(=O)c2ccc(-c3cc(-c4nnc(C)o4)ccc3C)cc2)cc1 [GW595885] | 2%
13 | COC(=O)c1c(-c2ccccc2)c2cc(Cl)ccc2c(=O)n1Cc1ccc(S(C)(=O)=O)cc1 | 0%
